TRHR enhancer: TRH receptor (human) allosteric enhancement. TRHR cells, fluo-8 calcium fluorescence, EC20 TRH enhancement. enhancement, % at 2 µM. 360,000 tested, 0.66% active; in the data active = enhancement above about 30%; also: 0% is about no effect
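TRHR-expressing cells loaded with fluo-8 calcium dye were read kinetically (ex 480/em 530) during compound addition, then stimulated with an EC20 of TRH (10 nM final). Enhancement of the Gq-mediated intracellular calcium response was scored.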
LDHA block: blocks human lactate dehydrogenase A; 480,000 tested, 0.15% active; P00338; purified LDHA, NADH/diaphorase-resazurin fluorescence; stronger effect = lower value; activity change, % (values are at about 110 or 230 µM); in the data active = activity change below about -30%;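 also: plate controls were DMSO wells for no effect and wells without enzyme for full effect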
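Remaining NADH was detected by diaphorase (0.133 mg/mL) converting 37 µM resazurin to fluorescent resorufin, read at 0 and 20 minutes. The preceding 5-minute room-temperature reaction used 2 nM LDHA, 0.2 mM sodium pyruvate and 0.06 mM NADH at pH 7.4.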
TRHR ag: TRH receptor (human) agonism | TRHR cells, calcium flux fluo-8, FDSS agonist mode | activation, % at 2 µM | 360,000 tested, 0.18% active | AID 493084; also: 0% is about no effect
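TRHR-expressing cells, plated overnight in medium with 10% serum, were loaded with fluo-8 calcium dye at room temperature. After a 10 s baseline, library compound was pin-added and calcium release was recorded kinetically (ex 480/em 530) as agonist response.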
D1 agonist: agonists of human D1 dopamine receptor | 360,000 tested, 1% active | P21728 | activation, % at 2 µM | HEK293 T-REx D1 cells, calcium flux, agonist mode; also: 0% is about no effect
Target sequence (P21728 whole entry, looked up): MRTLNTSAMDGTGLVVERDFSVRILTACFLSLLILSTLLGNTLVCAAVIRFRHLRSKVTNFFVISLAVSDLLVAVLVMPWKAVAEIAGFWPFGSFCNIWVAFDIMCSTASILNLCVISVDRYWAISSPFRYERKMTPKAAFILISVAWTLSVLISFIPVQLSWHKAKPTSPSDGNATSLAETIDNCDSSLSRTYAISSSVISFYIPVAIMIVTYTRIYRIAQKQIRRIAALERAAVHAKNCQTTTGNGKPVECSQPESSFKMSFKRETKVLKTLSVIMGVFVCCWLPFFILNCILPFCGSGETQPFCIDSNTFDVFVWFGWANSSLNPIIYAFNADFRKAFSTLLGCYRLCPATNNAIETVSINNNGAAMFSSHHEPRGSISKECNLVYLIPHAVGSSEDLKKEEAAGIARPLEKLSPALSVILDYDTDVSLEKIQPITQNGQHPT
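Tetracycline-induced HEK293 TREx D1 cells, force-coupled to calcium signalling, were dye-loaded with a no-wash calcium kit. Compound was pin-added after a 10 s baseline. Fluorescence was read kinetically at 1 cycle/s for 180 s, with calcium rises flagged as agonism.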
D1 PAM: potentiators of human D1 dopamine receptor; HEK293 TREx D1 cells, calcium flux, dopamine EC20 potentiation; potentiation, % at 10 µM; 360,000 tested, 0.036% active; AID 504651; in the data active = potentiation above about 30%; also: 0% is about no effect
D1 antag: antagonists of human D1 dopamine receptor | 360,000 tested, 3.2% active | HEK293 TREx D1 cells, calcium flux, dopamine EC80; stronger effect = lower value | activity change, negative = inhibition, % at 10 µM | P21728 | AID 504652; in the data active = activity change below about -30%; also: % is scaled to controls: 0 for no effect and ±100 for the full control effect
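Using tetracycline-induced force-coupled D1 Hek293 cells and a calcium dye, signals were followed for 180 s after compound, then for 180 s after EC80 dopamine, to detect inhibitors.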
Active calls of the source: *. A selection: hits, their analogues and other compounds. The true share with any hit is near 3.6%. Rule as the data show it, unless noted: active = activation above about 30%; inactive = the rest.

Results for Cc1cc(S(=O)(=O)NC[C@H]2O[C@@H](n3cnc4c(N)ncnc43)[C@H](O)[C@@H]2O)c(C)s1 ?
LDHA block: -8

How did CC(=O)c1ccc(-n2c(C)c(C(C)=O)c3cc(O)ccc32)cc1 do in these assays?
TRHR enhancer: 3; LDHA block: -9; TRHR ag: 0; D1 agonist: 4; D1 PAM: 4; D1 antag: -22

How did Cc1cccc(NC(=O)c2ccc(CN3CC(=O)N4CCCCC4C3=O)cc2)c1C (stereo not given) do in these assays?
TRHR enhancer: 45*; LDHA block: -18; TRHR ag: 1; D1 agonist: 0; D1 PAM: -1; D1 antag: 2

Results for CS(=O)(=O)NC1CCCN(C(=O)c2cc(F)ccc2F)C1 (stereo not given) ?
LDHA block: -1

How did O=C(Nc1nn(Cc2c(Cl)cccc2Cl)cc1Cl)c1nc2ncccn2n1 do in these assays?
LDHA block: 0

How did COc1cc(NC(=O)c2cc(-c3ccccc3O)no2)cc(OC)c1OC do in these assays?
TRHR enhancer: -7; LDHA block: 12; TRHR ag: -1; D1 agonist: 0; D1 PAM: -1; D1 antag: 12

How did COc1ccc(Cn2c(=O)c3ccccc3n3c(-c4cccc(OC)c4O)nnc23)cc1 do in these assays?
LDHA block: 6

What do the screens show for `O=C(Nc1cc(Sc2ccccn2)cc([N+](=O)[O-])c1)c1cccc(Cl)c1`?
TRHR enhancer: 17; LDHA block: -5; TRHR ag: 0; D1 agonist: 22; D1 PAM: -8; D1 antag: -35*

Results for CN1C(=O)Cc2cc(-c3csc(NC(C)(C)C)n3)ccc21 ?
LDHA block: 5

Results for COc1ccc(C2C=C(c3ccccc3)Nc3nc(NC(=O)/C=C/c4ccccc4)nn32)cc1 (stereo not given) ?
TRHR enhancer: 2; LDHA block: 1; TRHR ag: 0; D1 agonist: 1; D1 PAM: -1; D1 antag: 10

Results for O=C(CNC(=O)c1[nH]c2ccccc2c1Cl)NCc1ccccc1 ?
LDHA block: 0

How did CCc1ccc(NC(=O)c2sc3nc(C)c(C(=O)Nc4ccc(C)cc4C)c(-c4ccco4)c3c2N)cc1 do in these assays?
TRHR enhancer: 1; LDHA block: -2; TRHR ag: 6; D1 agonist: 46*; D1 PAM: 3; D1 antag: -5

Results for CCOC(=O)C1CCN(C(=O)CS(=O)(=O)Cc2nc(-c3ccccc3Cl)oc2C)CC1 ?
TRHR enhancer: 5; LDHA block: 1; TRHR ag: -1; D1 agonist: 9; D1 PAM: -10; D1 antag: -40*

Results for O=C(CSc1nc(CN2CCOCC2)nc2ccccc12)NC1CC1 ?
LDHA block: 2

What do the screens show for `O=S1(=O)[C@H]2CC3O[C@]2(C[C@@H]3c2ccc(F)cc2)CN1Cc1ccc(Cl)cc1`?
TRHR enhancer: -4; LDHA block: -11; TRHR ag: 0; D1 agonist: 2; D1 PAM: -10; D1 antag: -12

How did N#Cc1cccc(NC(=O)c2ccc3c(c2)N(Cc2cccc(Cl)c2)C(=O)c2ccccc2S3(=O)=O)c1 do in these assays?
TRHR enhancer: 31*; LDHA block: 2; TRHR ag: 2; D1 agonist: 7; D1 PAM: -4; D1 antag: -7

How did O=C(Nc1ccc(Br)cn1)c1cc(-c2ccccc2)on1 do in these assays?
LDHA block: -14

Results for O=C(Nc1ccc(S(=O)(=O)N2CCOCC2)cc1)c1ccc(S(=O)(=O)N2CCOCC2)cc1 ?
TRHR enhancer: 8; LDHA block: -1; TRHR ag: 1; D1 agonist: 2; D1 PAM: 0; D1 antag: 2

Results for O=C(Cn1cc(C(F)(F)F)ccc1=O)NC1CCCC1 ?
TRHR enhancer: -5; LDHA block: 0; TRHR ag: 0; D1 agonist: 2; D1 PAM: -2; D1 antag: -44*
